“And” between values parts separate entries of the source, which are not always exact repeats. Equal values may be shown once. Results filed as inconclusive are left out. A structure can be active in one record and inactive in another. Unmarked numbers belong to inactive results. The source made the active and inactive calls. The call rests on the fitted dose curve; in most records, active means well fitted inhibition curve with a large enough effect; inconclusive means small, poorly fitted or top-dose-only effect; inactive means flat fitted curve, though single readings scatter.

Test [1] concerns CRL-7250. Kind of test: Cytotoxic Profiling of Annotated Libraries Using Quantitative High-Throughput Screening (AID 1296008). Further: potency means the concentration at half of the fitted maximal effect. On max response: on the % scale 0 is the no-effect control and ±100 the full control effect. The conditions noted are these: Five cell lines viability, CellTiter-Glo ATP luminescence, 48-72 h; max response: active compounds read low. Put shortly: (§1)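 Cytotoxicity was measured as CellTiter-Glo ATP luminescence, read after 10 min at room temperature. Compound treatment of the cells lasted 48 or 72 hr at 37 degrees Celsius in a qHTS format.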

The test system of test [2] is HEK293. Described as above. The conditions noted are these: Five cell lines viability, CellTiter-Glo ATP luminescence, 48-72 h; max response: active compounds read low. Put shortly: as §1
The subject of test [3] is HaCat. The test is described as above. The conditions noted are these: Five cell lines viability, CellTiter-Glo ATP luminescence, 48-72 h; max response: active compounds read low. Put shortly:
as §1
(In general: In ATP-based viability assays light output follows the ATP content of the culture.)

Test [4] has as its system KB-3-1. The test is described as above. The conditions noted are these: Five cell lines viability, CellTiter-Glo ATP luminescence, 48-72 h; max response: active compounds read low. Put shortly:
as §1

Test [5] relates to NIH3T3. The test is described as above. The conditions noted are these: Five cell lines viability, CellTiter-Glo ATP luminescence, 48-72 h; max response: active compounds read low. The method, boiled down:
as §1

Test [6] has as its system TAB113. Kind of test: qHTS profiling for inhibitors of Plasmodium falciparum proliferation (AID 504749). Further: potency means the concentration at half of the fitted maximal effect. As to conditions: P. falciparum in erythrocytes, SYBR Green DNA, 72 h; series mostly up to 28.7 µM. Put shortly: (§2)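 Three-day growth assay of blood-stage parasites in erythrocytes (0.3% parasitemia, 2.5% hematocrit) at 37 C, 5% CO2, quantified by SYBR Green DNA staining after overnight detergent lysis.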

Test [7] relates to TAB165. The description is as above. As to conditions: P. falciparum in erythrocytes, SYBR Green DNA, 72 h; series mostly up to 28.7 µM. Put shortly: as §2
The subject of test [8] is W2. The description is as above. The conditions noted are these: P. falciparum in erythrocytes, SYBR Green DNA, 72 h; series mostly up to 28.7 µM. The method, boiled down: as §2
The test system of test [9] is HACAT. Description: qHTS assay to identify novel small-molecules to repurpose for Merkel cell carcinoma treatment (AID 1296009). The conditions noted are these: MCC and control cell lines, CellTiter-Glo viability, 72 h; at 44.8 µM (top of the series) unless noted. Put shortly:
(§3)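 After compound transfer in DMSO, plates were kept 72 hr at 37 degree celsius. Luminescent ATP signal from CellTiter-Glo served as viability measure, normalized against DMSO and no-cell controls.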

For test [10], the system named is HEK293T. The description is as above. The conditions noted are these: MCC and control cell lines, CellTiter-Glo viability, 72 h; at 44.8 µM (top of the series) unless noted. The method, boiled down:
as §3
Further: nearly all actives have a fitted effect of over 60% in size.

For `CCOC(=O)C1=C[C@@H](OC(CC)CC)[C@H](NC(C)=O)[C@@H](N)C1`, the max response was 0.667% in test [1]; -4.58% in test [2]; 1.74% in test [3]; 14.9% and 5.96% in test [4]. Besides, the outcome in [5] was inactive.
Regarding `O=C(NCCO[N+](=O)[O-])c1cccnc1`, the Potency result in [6], in test [7] and in test [8] was “inactive” each time. The max response in test [1] was -0.661% and -5.95%; in [3], 4.19%. Also, the compound was classed as inactive in [2], in test [3], in test [5], in [9] and in test [10].
For the compound `CC1Cc2ccccc2N1NC(=O)c1ccc(Cl)c(S(N)(=O)=O)c1` (centres undefined), the max response in [1] is -6.14% and 4.23%; in test [2], 0.791% and 0.879%; in test [3], -11.1%; in test [5], 3.24% and 4.11%. Further, the outcome in test [3] and in test [9] was inactive.
For `NS(=O)(=O)c1cc(C(=O)O)c(NCc2ccco2)cc1Cl`, the max response in test [1] is -5.7% and -6.17%; in test [2] it was 1.46% and -13.3%; in [3], -0.435% and 2.7%; in test [4], -9.49% and -2.22%; in [5] it was -5.6% and -3.32%.
In the case of `CC(C)c1ccc2c(c1)c(SC(C)(C)C)c(CC(C)(C)C(=O)O)n2Cc1ccc(Cl)cc1`, the max response in test [1] was -29.4%; in test [2] it was -2.03%; in [3], -20.8%; in test [4], -8.99%. For the same compound, the compound was classed as inactive in test [5].
For the compound `COc1ccccc1N1CCN(CCN(C(=O)C2CCCCC2)c2ccccn2)CC1`, the outcome in test [1] and in test [5] was inactive. Moreover, the max response in test [2] is 3.7%; in [3], 1.26% and -29.9%; in [4] it was -8.11% and 2.92%; in test [5], -13.5%.
With `Cc1nccn1CC1CCc2c(c3ccccc3n2C)C1=O` (centres undefined), the max response in test [1] was -48.9% and -2.23% and -14.6%; in [2] it was -1.64% and -12.7% and -0.203%; in test [3], -3.6% and 4.03%; in test [4], -3.61% and -19.2%; in [5], -4.36% and -4.32% and -0.458%. In addition, the call in test [3], in [4] and in [9] was inactive.
Take `S=c1nc[nH]c2nc[nH]c12`: the max response in test [1] was -19.8%. Further, the Potency in test [2] was 6.68 µM (active) and 13.2 µM (active); in [3], 14.8 µM (active); in test [4], 7.43 µM (active); in test [5] it was 1.88 µM (active) and 4.69 µM (active).
As for `COC(=O)C1=C(C)NC(C)=C(C(=O)OCCCN2CCC(c3ccccc3)(c3ccccc3)CC2)C1c1cccc([N+](=O)[O-])c1` (centres undefined), the Potency in test [6] is 2.51 µM (active); in test [7], 2.82 µM (active); in test [8] it was 3.38 µM (active); in [2], 8.41 µM (active). In addition, the max response in [1] was -3.52%; in test [2] it was -0.0015%. Besides, the compound was called inactive in test [3], in test [5] and in test [9].
For the compound `CCOC(=O)c1c(C)n(C)c2ccc(O)cc12`, the Potency result in test [6], in [7] and in test [8] was “inactive” in each case. In addition, the max response was 3.97% and 0.808% in [1]; 0.41% and 2.4% in [2]; 4.97% in [3]; -5.37% in [5]. The compound was classed as inactive in test [3], in test [5] and in test [9].
Regarding `Oc1ccc(OCc2ccccc2)cc1`, the Potency result in [6] and in test [7] was “inactive” throughout. Also, the max response was -0.407% and -9.61% in test [1]; -5.94% and -19.5% in test [2]; -14% and -4.74% in test [3]; 45.1% in [4]. Also, the compound was called inactive in test [4] and in [5].
As to `CNC[C@H](O)c1ccc(O)c(O)c1`, the Potency entry in test [6], in test [7] and in test [8] was “inactive” throughout. Also, the max response was -3.3% and -3.53% in [1]; -3.32% in [2]; -1.14% and -13.4% in [3]; 2.62% in [4]. Also, the result in test [2] and in test [5] was inactive. Besides, in test [10], the outcome is “inactive [at 17.4 µM]”.
On to `N[C@@H](Cc1cc(I)c(Oc2cc(I)c(O)c(I)c2)c(I)c1)C(=O)O`, for which the Potency entry in test [6], in test [7] and in test [8] was “inactive” throughout. The max response in test [1] was 0.853% and -3.78% and 2.29%; in test [2], 0.988% and -21.3% and 2.79%; in [3], -2.11%; in [4] it was -0.982% and 2.52%; in [5], -14.5%. For the same compound, the call in test [3], in test [4], in test [5] and in test [9] was inactive.
